Laboratory results reported in PubChem BioAssay.
Active and inactive are the calls of the source.

What was measured:
[1] = binders of probe aFSTL3 on microarray, primary screen, stem cell growth factor project, biochemical, small-molecule microarray, fluorescence 635/667 (AID 1064); settings: higher = more signal;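 further: measures binding of the biotinylated anti-FSTL3 antibody to printed compounds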
[2] = binders from COS7 lysate, DM2A8 probe, primary screen, torsin A project, cell lysate, small-molecule microarray, fluorescence 635/667 (AID 1065); settings: higher = more signal, COS7 lysate expressing mutant human TOR1A
[3] = binders of probe aFGF2 on microarray, primary screen, stem cell growth factor project, biochemical, small-molecule microarray, fluorescence 635/667 (AID 1067); settings: higher = more signal;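 further: measures binding of biotinylated aFGF2 protein to printed compounds on slides; z-score merges feature fluorescence and signal-to-noise across triplicate slides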
[4] = binders of probe aFGF10 on microarray, primary screen, stem cell growth factor project, biochemical, small-molecule microarray, fluorescence 635/667 (AID 1071); settings: higher = more signal;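 further: score merges 667 nm spot intensity and signal to noise from triplicate slides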
[5] = target: Neurogenic locus notch homolog protein 2 (Homo sapiens) (UniProt Q04721); assay: Notch2 binders on small-molecule microarrays, primary screen, biochemical, small-molecule microarray, 635 nm fluorescence, stem cell growth factors (AID 1073); settings: Notch2 binding, higher = more signal
[6] = target: Pro-neuregulin-1, membrane-bound isoform (Homo sapiens) (UniProt Q02297); assay: NRG1 binders on small-molecule microarrays, primary screen, psychiatric disease protein project, biochemical, small-molecule microarray, fluorescence 635/667 (AID 1075); settings: NRG1 binding, 635 nm fluorescence, higher = more signal;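 further: score combines 667 nm spot fluorescence with signal to noise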
Sequence of Pro-neuregulin-1, membrane-bound isoform (Homo sapiens) (Q02297 whole entry, looked up, the tested form may be a part, canonical isoform): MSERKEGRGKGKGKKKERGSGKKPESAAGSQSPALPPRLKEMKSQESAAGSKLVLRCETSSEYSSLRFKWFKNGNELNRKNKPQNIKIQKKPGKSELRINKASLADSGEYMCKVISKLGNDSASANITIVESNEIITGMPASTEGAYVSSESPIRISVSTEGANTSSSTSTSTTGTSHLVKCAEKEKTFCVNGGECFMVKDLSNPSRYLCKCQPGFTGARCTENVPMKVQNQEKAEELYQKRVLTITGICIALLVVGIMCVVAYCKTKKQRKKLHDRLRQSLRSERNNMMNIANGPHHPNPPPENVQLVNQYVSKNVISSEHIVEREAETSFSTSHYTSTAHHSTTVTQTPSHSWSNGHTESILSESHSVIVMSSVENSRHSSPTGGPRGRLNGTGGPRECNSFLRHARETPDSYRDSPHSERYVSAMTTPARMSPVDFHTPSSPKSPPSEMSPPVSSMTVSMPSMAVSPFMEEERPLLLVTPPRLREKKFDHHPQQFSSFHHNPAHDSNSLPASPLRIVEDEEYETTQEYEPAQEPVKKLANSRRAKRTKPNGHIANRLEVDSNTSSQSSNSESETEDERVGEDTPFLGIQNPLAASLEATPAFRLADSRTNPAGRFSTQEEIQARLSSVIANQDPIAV

[7] = tested on: Neuregulin-1 EGF-like domain; assay: binders of neuregulin-1 EGF-like domain, primary screen, biochemical, small-molecule microarray, 635 nm fluorescence (AID 1081); settings: small-molecule microarray binding, higher = more signal;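 further: binding of the protein to compounds printed on small-molecule microarray slides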
[8] = FRG1 promoter luciferase signal modulators, primary screen, FRG1 inhibition for FSHD, cell-based, C2C12 myotubes, firefly/Renilla luciferase, luminescence (AID 1084); settings: higher = more signal, called active from +8 up or from −8 down
[9] = binders of probe aFST on microarray, primary screen, stem cell growth factor project, biochemical, small-molecule microarray, fluorescence 635/667 (AID 1086); settings: higher = more signal;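 further: score merges 667 nm fluorescence with signal-to-noise of each printed compound spot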
[10] = binders of probe aHhip on microarray, primary screen, stem cell growth factor project, biochemical, small-molecule microarray, fluorescence 635/667 (AID 1087); settings: higher = more signal;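 further: score merges spot fluorescence at 667nm with spot signal to noise ratio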
[11] = tested on: PRMT1 (protein arginine N-methyltransferase 1); assay: PRMT1 binders on small-molecule microarrays, primary screen, biochemical, small-molecule microarray, 635 nm fluorescence (AID 1088); settings: small-molecule microarray binding, higher = more signal;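 further: binding of Prmt1 protein to compounds spotted on small-molecule microarray slides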
[12] = yeast growth modulation, basal conditions, primary screen, YJM789 clinical isolate, OD600, 24 h (AID 1089);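 further: growth of clinical yeast isolate S. cerevisiae YJM 789 seeded 1000 cells per well; test concentration not given here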; settings: S. cerevisiae YJM789 growth, higher = more signal, called active from +8 up or from −8 down
[13] = fission yeast growth modulation, primary screen, strain 972, OD600, 24 h, no modulator (AID 1090);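 further: basal condition with compound alone and no growth modifier present; test concentration not given here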; settings: S. pombe 972 growth, higher = more signal, called active from +8 up or from −8 down
[14] = S. cerevisiae growth modulation with rapamycin, primary screen, strain BY4716, OD600, 96 h (AID 1091); settings: higher = more signal, called active from +8 up or from −8 down; further: test concentration not given here
[15] = target: Torsin-1A-interacting protein 2 (Homo sapiens) (UniProt Q8NFQ8); assay: LULL1 binders on small-molecule microarray, primary screen, cell lysate, human LULL1 lysate, 635/667 nm fluorescence (AID 1092); settings: hLULL1 lysate binding, 635 nm fluorescence, higher = more signal;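 further: probe is lysate of COS7 cells overexpressing human LULL1; score merges per-feature 667 nm fluorescence with signal-to-noise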
Sequence of Torsin-1A-interacting protein 2 (Homo sapiens) (Q8NFQ8 whole entry, looked up): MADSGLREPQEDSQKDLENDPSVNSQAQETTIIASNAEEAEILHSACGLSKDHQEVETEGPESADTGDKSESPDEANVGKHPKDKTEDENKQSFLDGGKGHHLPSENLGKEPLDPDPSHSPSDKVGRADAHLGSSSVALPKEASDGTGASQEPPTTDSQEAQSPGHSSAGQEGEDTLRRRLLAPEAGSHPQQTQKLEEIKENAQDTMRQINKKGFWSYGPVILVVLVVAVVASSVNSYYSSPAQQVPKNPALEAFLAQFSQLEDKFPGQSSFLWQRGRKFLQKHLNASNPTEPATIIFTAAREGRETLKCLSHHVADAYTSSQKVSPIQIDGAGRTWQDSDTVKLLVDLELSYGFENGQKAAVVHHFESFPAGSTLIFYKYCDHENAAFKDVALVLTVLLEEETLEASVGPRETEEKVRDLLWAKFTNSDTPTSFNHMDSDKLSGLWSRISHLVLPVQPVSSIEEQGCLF

[16] = E. coli growth modulation, two-sided OD650, primary screen, E. coli filamentation project, strain DRC41, 24 h (AID 1093); settings: OD650, 24 h, higher = more signal, called active from +8 up or from −8 down;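 further: MC1000 strain lacking acrAB efflux and sulA so SOS filamentation is blocked; test concentration not given here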
[17] = small-molecule microarray binders of probe aLefty2, primary screen, biochemical, biotinylated probe, 635/667 nm fluorescence (AID 1094); settings: higher = more signal;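 further: score merges spot fluorescence near 667 nm with spot signal-to-noise ratio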
[18] = tested on: Noggin (protein binding on small-molecule microarray); assay: Noggin binders on small-molecule microarray, primary screen, biochemical, 635/667 nm fluorescence (AID 1095); settings: 635 nm fluorescence, higher = more signal;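 further: score merges 667 nm feature fluorescence with signal to noise over triplicate slides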
[19] = target: Neurogenic locus notch homolog protein 3 (Homo sapiens) (UniProt Q9UM47); assay: NOTCH3 binders on small-molecule microarray, primary screen, biochemical, 635/667 nm fluorescence (AID 1096); settings: NOTCH3 binding, 635 nm fluorescence, higher = more signal
Sequence of Neurogenic locus notch homolog protein 3 (Homo sapiens) (Q9UM47 whole entry, looked up): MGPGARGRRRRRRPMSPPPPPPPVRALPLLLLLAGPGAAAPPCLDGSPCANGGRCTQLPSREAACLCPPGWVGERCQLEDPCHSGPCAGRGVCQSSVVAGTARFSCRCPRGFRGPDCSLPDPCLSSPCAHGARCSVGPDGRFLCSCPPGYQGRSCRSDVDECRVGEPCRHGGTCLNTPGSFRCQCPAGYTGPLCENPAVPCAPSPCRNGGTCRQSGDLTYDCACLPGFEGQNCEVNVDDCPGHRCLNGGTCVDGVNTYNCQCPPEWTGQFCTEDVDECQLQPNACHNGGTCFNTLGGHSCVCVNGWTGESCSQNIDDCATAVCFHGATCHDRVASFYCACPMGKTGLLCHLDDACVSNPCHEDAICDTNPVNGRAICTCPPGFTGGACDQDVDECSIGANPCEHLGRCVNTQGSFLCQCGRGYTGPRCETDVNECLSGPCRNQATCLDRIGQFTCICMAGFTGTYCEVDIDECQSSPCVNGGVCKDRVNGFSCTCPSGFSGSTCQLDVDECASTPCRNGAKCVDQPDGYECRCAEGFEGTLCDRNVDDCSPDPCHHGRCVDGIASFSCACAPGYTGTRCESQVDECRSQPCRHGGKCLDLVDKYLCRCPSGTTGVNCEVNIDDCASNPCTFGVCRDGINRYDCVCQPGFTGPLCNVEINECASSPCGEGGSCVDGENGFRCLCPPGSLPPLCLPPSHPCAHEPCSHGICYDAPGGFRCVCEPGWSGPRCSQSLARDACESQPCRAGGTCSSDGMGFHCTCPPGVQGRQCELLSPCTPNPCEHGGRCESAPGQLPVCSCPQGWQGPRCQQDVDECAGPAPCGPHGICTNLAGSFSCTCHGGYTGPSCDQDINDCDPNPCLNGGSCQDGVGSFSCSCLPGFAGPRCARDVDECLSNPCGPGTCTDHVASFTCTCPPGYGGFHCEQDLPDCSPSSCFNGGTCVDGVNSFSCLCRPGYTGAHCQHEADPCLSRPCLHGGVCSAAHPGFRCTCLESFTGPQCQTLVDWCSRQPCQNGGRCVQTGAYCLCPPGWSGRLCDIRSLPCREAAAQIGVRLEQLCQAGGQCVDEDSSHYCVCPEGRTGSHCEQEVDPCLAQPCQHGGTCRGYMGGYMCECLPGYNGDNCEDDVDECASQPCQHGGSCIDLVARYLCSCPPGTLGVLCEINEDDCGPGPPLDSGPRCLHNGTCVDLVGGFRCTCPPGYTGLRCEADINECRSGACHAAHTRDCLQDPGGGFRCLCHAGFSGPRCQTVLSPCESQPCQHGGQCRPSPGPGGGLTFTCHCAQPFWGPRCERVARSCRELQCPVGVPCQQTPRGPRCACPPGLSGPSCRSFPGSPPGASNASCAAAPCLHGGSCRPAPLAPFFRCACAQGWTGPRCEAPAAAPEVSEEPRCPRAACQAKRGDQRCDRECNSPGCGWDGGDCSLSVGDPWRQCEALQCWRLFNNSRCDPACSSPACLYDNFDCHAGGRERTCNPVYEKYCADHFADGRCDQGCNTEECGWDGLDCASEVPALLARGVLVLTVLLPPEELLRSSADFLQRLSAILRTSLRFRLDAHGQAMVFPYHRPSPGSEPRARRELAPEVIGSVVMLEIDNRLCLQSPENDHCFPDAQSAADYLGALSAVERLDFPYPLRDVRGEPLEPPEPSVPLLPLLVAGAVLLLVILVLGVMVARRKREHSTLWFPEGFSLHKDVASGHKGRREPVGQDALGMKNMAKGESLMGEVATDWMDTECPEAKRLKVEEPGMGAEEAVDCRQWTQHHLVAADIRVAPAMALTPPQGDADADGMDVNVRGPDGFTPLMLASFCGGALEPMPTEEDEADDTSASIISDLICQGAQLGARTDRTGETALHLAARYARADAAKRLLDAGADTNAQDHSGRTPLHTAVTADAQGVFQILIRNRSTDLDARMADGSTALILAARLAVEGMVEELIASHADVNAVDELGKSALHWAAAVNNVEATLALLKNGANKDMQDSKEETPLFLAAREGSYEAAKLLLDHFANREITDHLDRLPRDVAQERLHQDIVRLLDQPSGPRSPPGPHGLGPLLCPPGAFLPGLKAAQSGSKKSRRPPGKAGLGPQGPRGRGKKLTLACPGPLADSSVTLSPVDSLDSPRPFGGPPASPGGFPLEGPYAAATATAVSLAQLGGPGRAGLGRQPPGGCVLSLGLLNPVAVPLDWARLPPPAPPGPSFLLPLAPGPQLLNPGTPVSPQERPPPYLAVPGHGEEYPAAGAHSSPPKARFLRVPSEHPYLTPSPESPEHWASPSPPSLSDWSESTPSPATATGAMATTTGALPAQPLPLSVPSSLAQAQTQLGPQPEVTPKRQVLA

[20] = small-molecule microarray binders of probe aEGFR, primary screen, biochemical, biotinylated probe, 635/667 nm fluorescence (AID 1097); settings: higher = more signal;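 further: probe is a biotinylated anti-EGFR antibody binding compounds printed on slides; score combines fluorescence near 667 nm and signal to noise of each spot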

| SMILES | composite z-score [1] | composite z-score [2] | composite z-score [3] | composite z-score [4] | composite z-score [5] | composite z-score [6] | composite z-score [7] | z-score [8] | composite z-score [9] | composite z-score [10] | composite z-score [11] | z-score [12] | z-score [13] | z-score [14] | composite z-score [15] | z-score [16] | composite z-score [17] | composite z-score [18] | composite z-score [19] | composite z-score [20] |
| --- | --- | --- | --- | --- | --- | --- | --- | --- | --- | --- | --- | --- | --- | --- | --- | --- | --- | --- | --- | --- |
| COC(=O)CC=C[C@@H](C)[C@@H](C=NOC(C)CN1CCCc2nc(C)c(C)cc21)OC (stereo not given in full) | -0.111 | 0.382 | -0.121 | 0.354 | 0.401 | -0.171 | 0.375 | 0.422 (inactive) | 0.0017 | -0.0237 | 0.356 | 0.293 (inactive) | 0.245 (inactive) | 0.0448 (inactive) | 0.283 | -0.64 (inactive) | -0.165 | 0.541 | 0.625 | 0.0009 |
| COCOc1ccc(Br)cc1C(=O)[C@@H]1O[C@H]1c1cccc(OC)c1 | -0.305 | -0.0196 | -0.122 | 0.204 | 0.333 | -0.268 | 0.287 | -0.0714 (inactive) | -0.0156 | -0.202 | -0.0021 | -1.33 (inactive) | -6.67 (inactive) | -0.822 (inactive) | 0.497 | 1.58 (inactive) | -0.142 | 0.455 | 0.257 | -0.112 |
| CCc1cc2c(nc1CC)CCN(CCC(C)=NO[C@@H](C)c1cn([C@H](CO)Cc3ccccc3)nn1)C2 | -0.0739 | 0.39 | -0.123 | 0.112 | -0.0274 | 0.373 | -0.0269 | 0.704 (inactive) | 0.283 | 0.115 | -0.329 | 0.687 (inactive) | 0.22 (inactive) | -0.215 (inactive) | 0.559 | -0.189 (inactive) | 0.0336 | 0.42 | 0.438 | -0.0679 |
| CCN1C(=O)[C@@H]2[C@H]3C(=CC[C@@H]2C1=O)C1(OCCCO1)[C@H]1O[C@H]1[C@H]3O | -0.418 | 0.771 | -0.076 | 1.04 | 1.17 | 0.692 | 1.19 | 7.42 (inactive) | 0.404 | -0.236 | 1.44 | 1.17 (inactive) | -6.63 (inactive) | 1.66 (inactive) | 0.899 | -0.0556 (inactive) | -0.16 | 0.643 | 1.07 | 0.0043 |
| CO[C@@H]1COC(=O)[C@H](CCSC)NC(=O)CC=C[C@@H](C)COC(=O)[C@H](C)NC(=O)CC=C[C@H]1C | -0.605 | 1.03 | -0.129 | 0.347 | 0.115 | -0.343 | 0.871 | -0.0159 (inactive) | 0.457 | 0.408 | 1.39 | 0.153 (inactive) | -0.266 (inactive) | 0.291 (inactive) | -0.0068 | 1.01 (inactive) | -0.247 | 0.783 | 0.989 | -0.201 |
| CC(C)(C)N1C(=O)[C@H]2[C@H]3[C@H](O)[C@H](O)CC(=NOCc4ccccc4)[C@H]3CC[C@H]2C1=O | 1.55 | 0.636 | -0.0006 | -0.0753 | -0.224 | -0.102 | -0.559 | 0.431 (inactive) | 0.687 | -0.119 | -0.201 | -0.612 (inactive) | -0.925 (inactive) | -0.22 (inactive) | 0.351 | 0.662 (inactive) | 0.439 | -0.616 | -0.288 | -0.125 |
| CCOC(=O)[C@H](Cc1ccccc1)NC(=O)CCC1CC(OC(=O)NCc2cccc3ccccc23)CC2(CCCC(COC(=O)NCc3ccccc3)O2)O1 (stereo not given in full) | -0.356 | 0.0841 | -0.21 | 0.159 | 0.118 | 0.477 | 0.686 | 0.573 (inactive) | 0.0918 | -0.303 | 1.04 | -2.28 (inactive) | -2.51 (inactive) | -0.414 (inactive) | 0.728 | -1.42 (inactive) | -0.0931 | 0.547 | 0.955 | -0.142 |
| C=CC[C@@H]1C=C[C@H](ON=C(C)CCC(=O)OC[C@H]2O[C@H](C#Cc3ccccc3)C=C[C@@H]2Oc2ccc(C)cc2)[C@@H](CO)O1 | -0.566 | 0.692 | 0.0624 | 0.782 | 1.12 | 0.661 | 0.984 | -0.349 (inactive) | 0.203 | 0.0373 | 1.54 | 1.28 (inactive) | 0.275 (inactive) | 1.06 (inactive) | 2.2 | 0.943 (inactive) | -0.116 | 0.615 | 1.12 | 0.109 |
| O=C1C[C@@H](O)[C@@H](O)[C@@H]2[C@@H]3C(=O)N(Cc4ccc5c(c4)OCO5)C(=O)[C@@H]3CC[C@H]12 | -0.296 | 0.348 | -0.0218 | 0.477 | 0.558 | 0.229 | 0.29 | 0.376 (inactive) | 0.078 | 0.0505 | 0.0008 | 0.264 (inactive) | -0.587 (inactive) | -0.511 (inactive) | 0.443 | 0.378 (inactive) | -0.136 | 0.318 | 0.406 | 0.0135 |
| COC(=O)[C@H](C)NC(=O)CCC1CC(OC(=O)NCCc2ccc(F)cc2)CC2(CCCC(COC(=O)NCCC(C)C)O2)O1 (stereo not given in full) | -0.279 | -0.0132 | -0.0407 | 1.11 | 0.824 | 1.26 | 0.888 | 0.033 (inactive) | 0.281 | -0.13 | 0.173 | -1.79 (inactive) | -0.148 (inactive) | -0.104 (inactive) | 2.22 | -0.641 (inactive) | -0.209 | 1.06 | 0.49 | -0.111 |
